Experimental data as given in PubChem BioAssay AID488969 (Vanderbilt High Throughput Screening Facility, 2010).
The full ranking holds about 110,000 compounds; the median of “z-score” is about -0.1, and the highest 2% start at about 2. What follows is part of a selection rich in the highest values, with near analogues and random picks from the rest. Activity calls are given as the source filed them.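 Rule for the calls: active = z-score in the third read window above 3 or below -3; inactive = the rest.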

Molecular target: Metabotropic glutamate receptor 8 (Rattus norvegicus) (UniProt P70579)
Test: mGluR8 Gi/Go-coupled signaling modulation – cell-based, rat, thallium flux, HTS, primary screen (AID 488969)
Details: HEK293 rat mGluR8, GIRK (G protein-gated inwardly rectifying potassium channel) thallium flux, FluoZin2; at 10 µM; stronger effect = higher value; submaximal glutamate (EC20) added with thallium

Metabotropic glutamate receptor 8 (Rattus norvegicus), sequence (P70579 whole entry, looked up): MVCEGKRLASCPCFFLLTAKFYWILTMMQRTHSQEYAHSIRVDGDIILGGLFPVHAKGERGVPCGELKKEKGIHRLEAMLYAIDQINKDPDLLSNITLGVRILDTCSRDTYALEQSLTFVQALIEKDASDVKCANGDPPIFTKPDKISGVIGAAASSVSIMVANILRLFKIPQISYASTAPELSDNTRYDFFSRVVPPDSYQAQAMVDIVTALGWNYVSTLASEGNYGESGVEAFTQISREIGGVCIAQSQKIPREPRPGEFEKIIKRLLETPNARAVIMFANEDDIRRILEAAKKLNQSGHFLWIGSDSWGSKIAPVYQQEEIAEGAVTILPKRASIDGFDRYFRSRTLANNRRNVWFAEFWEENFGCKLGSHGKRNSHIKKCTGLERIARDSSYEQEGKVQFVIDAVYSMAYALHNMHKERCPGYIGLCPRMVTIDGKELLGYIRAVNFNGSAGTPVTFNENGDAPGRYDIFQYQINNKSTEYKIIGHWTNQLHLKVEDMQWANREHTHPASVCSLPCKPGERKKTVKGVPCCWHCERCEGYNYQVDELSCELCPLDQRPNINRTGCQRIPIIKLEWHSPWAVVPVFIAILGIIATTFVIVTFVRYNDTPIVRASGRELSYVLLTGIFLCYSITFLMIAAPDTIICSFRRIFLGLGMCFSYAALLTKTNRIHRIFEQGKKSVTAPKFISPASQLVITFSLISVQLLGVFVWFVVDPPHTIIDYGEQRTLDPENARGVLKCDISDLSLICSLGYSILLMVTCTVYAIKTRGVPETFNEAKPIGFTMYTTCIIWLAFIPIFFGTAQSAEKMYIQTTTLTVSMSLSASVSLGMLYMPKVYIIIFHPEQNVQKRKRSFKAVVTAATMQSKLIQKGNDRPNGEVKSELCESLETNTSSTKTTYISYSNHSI

Structure (SMILES)	z-score
COC(=O)c1ccc(C(=O)OC)c(NC(=O)CCc2ccc(C)o2)c1	-0.67
CC1CCN(CCCCOc2ccc(C(=O)c3ccccc3)cc2)CC1	2.47
CN(C)CCN1C(=O)C(O)=C(C(=O)c2cc3ccccc3o2)C1c1ccc(N(C)C)cc1 (stereo not drawn)	-0.145
Cc1ccc(C(C)(C)C)c(OCCCCN2CCCC2)c1	0.658
Cc1sc(NC(=O)c2sc3nc4c(C)cccc4cc3c2N)c(C#N)c1C	2.37
Cc1ccc(S(=O)(=O)N2C(=O)C(c3ccccc3)SC2=Nc2ccccc2)cc1 (stereo not drawn)	0.00767
CC1=C(C(=O)NCc2ccccc2)C(c2ccccc2OCC(N)=O)NC(=O)N1 (stereo not drawn)	0.226
Cc1cccc(OCC(=O)NC(=S)N2CCCc3ccccc32)c1	7.99 (active)
Oc1c(C=Nc2cccnc2)sc2ccccc12	-0.313
O=C(O)c1ccc(NC(=S)NC(NC(=O)c2ccco2)C(Cl)(Cl)Cl)cc1 (stereo not drawn)	-0.0488
COc1cc(O)oc1C=Nc1ccc(Cl)cc1	-0.289
COc1ccc(Cl)cc1NC(=S)NCCc1c[nH]c2ccccc12	0.142
Cc1cc(C)n(-c2ccc(C(=O)OCC(=O)Nc3ccc(Cl)c(S(=O)(=O)N(C)C)c3)cc2)n1	15.5 (active)
CC1(C(=O)NC23CC4CC(CC(C4)C2)C3)CC1(Cl)Cl (stereo not drawn)	-0.368
Cc1ccc2[nH]c(=O)c3cc(C(=O)NCCN4CCN(C)CC4)sc3c2c1	0.666
Cc1cccc2cc(/C=N/NC(=O)c3ccccc3O)c(Cl)nc12	0.0387
COc1c(Cl)cc(Cl)cc1CNCCNCCO	0.598
CC(C)NC(=O)C1CCN(C(=O)C(C(=O)c2ccccc2)n2cc(Cl)ccc2=O)CC1 (stereo not drawn)	0.609
COc1ccc(-c2nnc(SC(C)C(=O)Nc3ccc4c(c3)OCCO4)o2)cc1 (stereo not drawn)	1.65
COc1nc(NCCc2ccc(OC)c(OC)c2)nc(OC)n1	-0.163

Structure (SMILES)	z-score
Cn1ncc(C#N)c1NC(=O)c1cc(-c2ccccc2Cl)on1	0.559
CC12CC(NC(=O)N1c1cccc(C(=O)N3CCN(c4ccccc4)CC3)c1)c1ccccc1O2 (stereo not drawn)	-0.354
CCc1ccccc1N(CC)C(=O)CCc1nc(-c2ccc(C)cc2)no1	-0.0345
O=C(CN1CCN(Cc2ccccc2)CC1)Nc1cccc(C(F)(F)F)c1	7.94 (active)
COc1ccc(/C=N/Nc2cc(C)nc(NS(=O)(=O)c3ccc(C)cc3)n2)cc1	-0.501
O=C(CSc1nnc(CN2CCOCC2)n1-c1ccc(Cl)cc1)Nc1cc(Cl)ccc1O	-0.794
Cc1sc2ncnc(SCC(=O)NCC(C)C)c2c1C	-0.208
Cc1cc(C)c2c(N=NN3CCCCC3)[nH]nc2n1	-0.0999
CCC(=O)NCCCCNC(=O)CC	0.217
CC(=O)CCc1ccc2oc(C(=O)O)c(C)c2c1	-0.497
COc1ccc(-c2nc3c(c4nnc(SC(C)C(=O)Nc5ccccc5)n24)COC(C)(C)C3)cc1 (stereo not drawn)	-0.351
O=C(c1ccc(Cl)cc1)C1CCN(C(=O)C2CC2)CC1	0.108
O=C(Nc1ccccc1)Nc1nccs1	1.3
O=C(CNc1ccccc1)N/N=C/c1ccc([N+](=O)[O-])o1	-0.389
COc1ccc(C(=O)NC(=S)N2CCN(c3ccc([N+](=O)[O-])cc3)CC2)cc1	0.274
COC(=O)c1cccc(CSc2nc3ccccc3[nH]2)c1	0.475
CCN(c1ccccc1)S(=O)(=O)c1cc(C(=O)Nc2cccc(Cl)c2)ccc1F	-0.0119
S=c1[nH]cc(-c2ccc(Cl)cc2)n1-c1ccccc1	1.94
COc1ccc(CNCCC(c2ccccc2)c2ccc3c(c2)OCO3)cc1 (stereo not drawn)	2.28
Cc1cc(C)c2nc(SC(C)C(=O)NCC(=O)Nc3ccc(F)c(F)c3F)cc(C)c2c1 (stereo not drawn)	7.48 (active)

Structure (SMILES)	z-score
CCCOc1ccc(C2c3c(oc4ccccc4c3=O)C(=O)N2CCN(CC)CC)cc1OC (stereo not drawn)	0.615
C=CCOc1cccc(C2/C(=C(/O)c3ccc(C)cc3)C(=O)C(=O)N2CCN2CCOCC2)c1 (stereo not drawn)	3.31 (active)
CCOC(=O)C1=C(C)NC(C)=C(C(=O)OCC)C1c1ccc(Br)o1	-0.356
O=[N+]([O-])c1ccc(/C=N/NC(=S)Nc2ccccc2)o1	2.92
CCc1ccc(-c2nc(CN3CCC(C(=O)NCCc4ccc(OC)c(OC)c4)CC3)c(C)o2)cc1	0.471
O=C(CCc1ccccc1)NC(=S)Nc1cccc(Br)c1	0.0148
COC(=O)c1ccccc1NC(=O)c1cn(-c2ccc(C)c(C)c2)c(=O)c2ccccc12	0.0214
Cc1cccc(C(=O)NC(=S)NNC(=O)c2ccc(Cl)cc2)c1	6.22 (active)
CN1CCC(=NNC(=O)C(=O)NC2CCCCC2)CC1	2.04
CCN(CC)CCCNC(=O)C1c2ccccc2Oc2ccccc21	0.199
COc1ccc(S(=O)(=O)N2CCC(C(=O)N3CCN(c4ccccc4OC)CC3)CC2)cc1	-0.274
CCOC(=O)NCc1ccc(S(=O)(=O)Nc2ccc(C)cc2)cc1	0.21
O=C(Cc1cccs1)Nc1nnc(Cc2ccccc2)s1	-0.0843
Cc1ccc2cccc(NC(=O)C(F)(F)F)c2n1	0.599
COc1cccc(NC(=O)CN(c2cccc(F)c2)S(C)(=O)=O)c1	-0.058
Cc1ccc(C(=O)NC(=S)Nc2ccccc2C(F)(F)F)cc1	6.32 (active)
O=C1CC(SCc2nc3ccccc3[nH]2)C(=O)N1c1ccc(F)cc1 (stereo not drawn)	0.0187
Cc1ccnc2nc(C(=O)Nc3ccc(N4CCOCC4)cc3)nn12	0.0976
